Assay results published in PubChem BioAssay (Tox21).
Inconclusive results are not listed. Unmarked numbers belong to inactive results. Calls of active or inactive are those of the source. Calls come from the whole dose curve; as a rule, active = well fitted cell-killing curve with a large enough effect in the repeat runs (not every such curve was filed as active); inconclusive = weak or mixed curves, or effect the other way; inactive = no such curve, though single readings can be large or run the other way.
% is set by controls: 0 for no effect and ±100 for the full control effect; potency is the fitted concentration of half-maximal effect.

Experiment: qHTS assay to identify small molecule antagonists of the estrogen related receptor signaling pathway with the pleiotropic PPARgamma coactivator (PGC) from Tox21 10K library - cell viability counter screen (AID 1224840); note: nearly all actives have a fitted effect of over 40% in size
Conditions: PGC/ERR reporter cells viability, CellTiter-Fluor, 17.5 h; series mostly up to 92.4 µM; viability change, negative = cytotoxic: at the top concentration
From the text: National Center for Advancing Translational Sciences [NCATS]
NIH Chemical Genomics Center [NCGC]
U.S. Environmental Protection Agency [EPA]
National Institutes of Environmental Health Sciences [NIEHS]
National Toxicology Program [NTP]
U.S. Food and Drug Administration [FDA]
Estrogen related receptors (ERRs), the first orphan nuclear receptors discovered, play an important role in the control of cellular energy metabolism. ERRs are required for high-energy production in response to the environmental challenges. The pleiotropic PPARgamma coactivator (PGC) is a major partner of ERR and a key regulator in energy homeostasis. Together they have been implicated in the etiology of metabolic disorders such as Type 2 diabetes and metabolic syndrome. ERR-alpha was also identified as an adverse marker for breast cancer progression; ERR-alpha-positive tumors have a poor prognosis. To screen and to identify environmental compounds that perturb the ERR and PGC/ERR signaling pathways could provide valuable information for potential therapeutic or preventive measures in the treatment of metabolic disease. To differentiate true PGC/ERR antagonists or agonist from cytotoxic substances, the assay is multiplexed with cell viability assay.
Tox21 Assay Protocol Summary:
The PGC/ERR cells were dispensed at 2,000 cells/5 ul/well in 1536-well white plates using a Multidrop dispenser. After the assay plates were incubated at a 37 C/5% CO2 incubator for 6 hours, 23 nL of compounds dissolved in DMSO, positive and negative controls or DMSO only was transferred to the assay plate by a pin tool. The plates were incubated at 37 C for 17.5 hours. 1 ul/well of CellTiter-Fluor reagent was added into the assay plates using a Flying Reagent Dispenser. After 30-minute incubation at 37 C/5% CO2, the fluorescence intensity in the plates was measured using a ViewLux plate reader.
For `Cc1cnc[nH]1`, the “viability change, negative = cytotoxic” value was 2.58%. With `CN/C(=N\[N+](=O)[O-])NCC1CCOC1` (stereo not given) the “viability change, negative = cytotoxic” value was 6.44%. With `CCCCOC(=O)c1ccccc1C(=O)O` the “viability change, negative = cytotoxic” value was 3.27%. For `CN1C[C@@H](NS(=O)(=O)N(C)C)C[C@@H]2c3cccc4c3c(cn4C)C[C@H]21`, the “viability change, negative = cytotoxic” value was -2.67% [at 42.5 µM]. In the case of `Nc1n[nH]c(N)n1`, the “viability change, negative = cytotoxic” value is reported as -25.1%. In the case of `Cc1ncc2n1-c1ccc(Cl)cc1C(c1ccccc1F)=NC2`, the “viability change, negative = cytotoxic” value is reported as 1.66% [at 42.5 µM]. In the case of `C#CCN1C(=O)COc2cc(F)c(N3C(=O)C4=C(CCCC4)C3=O)cc21`, the “viability change, negative = cytotoxic” value is reported as -2.96%. In the case of `Nc1cc2c3c(c1)C(c1ccccc1)=N[C@@H](NC(=O)c1cccnc1)C(=O)N3CC2`, the “viability change, negative = cytotoxic” value is reported as -9.72%. In the case of `CC1COC2(c3ccccc3Cl)c3cc(Cl)ccc3NC(=O)CN12` (stereo not given), the “viability change, negative = cytotoxic” value is reported as 2.75% [at 42.5 µM]. For `CC(C(=O)c1ccccc1)N(C)C` (stereo not given), the “viability change, negative = cytotoxic” value was 1.17% [at 42.5 µM]. For `CCOC(=O)CP(=O)(OCC)OCC`, the “viability change, negative = cytotoxic” value was 2.08%. For `CN(C)CCc1ccc(O)cc1`, the “viability change, negative = cytotoxic” value was 1.32% [at 42.5 µM]. In the case of `COC(=O)c1ccccc1S(=O)(=O)NC(=O)Nc1nc(C)cc(C)n1`, the “viability change, negative = cytotoxic” value is reported as 0.378%. In the case of `C[N+](=O)[O-]`, the “viability change, negative = cytotoxic” value is reported as -3.39%. With `N#Cc1ccncc1` the “viability change, negative = cytotoxic” value was 2.49%. For `O=C(CCCN1CCC(n2c(=O)[nH]c3ccccc32)CC1)c1ccc(F)cc1`, the “viability change, negative = cytotoxic” value was -5.47% [at 42.5 µM]. In the case of `CCS(=O)(=O)C(C)(C)S(=O)(=O)CC`, the “viability change, negative = cytotoxic” value is reported as -0.415% [at 42.5 µM]. For `CC1(C)COP(Oc2ccccc2)OC1`, the “viability change, negative = cytotoxic” value was 4%. In the case of `CN1CCN(C(=O)O[C@H]2c3nccnc3C(=O)N2c2ccc(Cl)cn2)CC1`, the “viability change, negative = cytotoxic” value is reported as 8.37% [at 42.5 µM]. In the case of `Nc1cnn(-c2ccccc2)c(=O)c1Cl`, the “viability change, negative = cytotoxic” value is reported as 5.61%. For `CC(C)[N+](=O)[O-]`, the “viability change, negative = cytotoxic” value was 0.365%. In the case of `Cc1coc2c1CCC(C)C2` (stereo not given), the “viability change, negative = cytotoxic” value is reported as 2.59%. In the case of `Cc1cc(C)nc(Nc2ccccc2)n1`, the “viability change, negative = cytotoxic” value is reported as -7.6%. With `COc1cc2c(cc1OC)[C@@]13CCN4CC5=CCO[C@H]6CC(=O)N2[C@H]1[C@H]6[C@H]5C[C@H]43` the “viability change, negative = cytotoxic” value was -0.541%. For `CCC1(c2ccccc2)C(=O)N=C(O)NC1=O` (stereo not given), the “viability change, negative = cytotoxic” value was 1.54%. With `c1ccc(N2CCNCC2)cc1` the “viability change, negative = cytotoxic” value was -2.19% [at 42.5 µM]. For `CNC(=O)Oc1c(C(C)(C)C)cc(C)cc1C(C)(C)C`, the “viability change, negative = cytotoxic” value was 1%. In the case of `COc1cc(OC)nc(NC(=O)NS(=O)(=O)c2ncccc2OCC(F)(F)F)n1`, the “viability change, negative = cytotoxic” value is reported as -0.763%. In the case of `CC(C)CC(N(C)C)C1(c2ccc(Cl)cc2)CCC1` (stereo not given), the “viability change, negative = cytotoxic” value is reported as -7.57% [at 42.5 µM]. With `CC1(C)CON(Cc2ccccc2Cl)C1=O` the “viability change, negative = cytotoxic” value was 0.897%. With `CC(C)CP(=S)(S)CC(C)C` the Potency was 2.73 µM (active). With `CCN(Cc1ccc(Cl)nc1)/C(=C/[N+](=O)[O-])NC` the “viability change, negative = cytotoxic” value was 0.58% [at 42.5 µM]. For `CC(COc1ccc(Oc2ccccc2)cc1)Oc1ccccn1` (stereo not given), the “viability change, negative = cytotoxic” value was 4.28%. For `C1CCC(C2CCCCC2)CC1`, the “viability change, negative = cytotoxic” value was -8.94%. With `O=CNC(N1CCN(C(NC=O)C(Cl)(Cl)Cl)CC1)C(Cl)(Cl)Cl` (stereo not given) the “viability change, negative = cytotoxic” value was 2.45%. In the case of `Nc1cc(Cl)ccc1O`, the “viability change, negative = cytotoxic” value is reported as -29%. With `CC(=O)C(Cl)Cl` the “viability change, negative = cytotoxic” value was -1.18%. For `COc1cc(OC)nc(Oc2cccc(Oc3nc(OC)cc(OC)n3)c2C(=O)O)n1`, the “viability change, negative = cytotoxic” value was 3.92%. For `CCCSC(=O)N(CCC)CCC`, the “viability change, negative = cytotoxic” value was -1.33%. With `CSc1ccc(C(=O)C(C)(C)N2CCOCC2)cc1` the “viability change, negative = cytotoxic” value was -6.57%.
